Each structure is given as a SMILES string. Records with an inconclusive call do not appear. Where a call stands in place of a potency, no number is given. Activity calls are given as the source filed them. Calls follow the shape of the dose curve; as a rule, active = well fitted inhibition curve with a large enough effect; inconclusive = small, poorly fitted or top-dose-only effect; inactive = flat fitted curve, though single readings scatter.

For the assay, the target named is Glutathione peroxidase 1 (Homo sapiens) (UniProt P07203). As to the kind of experiment: Primary qHTS Assay for Inhibitors of Recombinant Selenoprotein Glutathione Peroxidase 1 (GPX1) (AID 1845191). Also: nearly all actives have a fitted effect of over 65% in size. To be noted: recombinant GPX1, GR-coupled NADPH fluorescence, 15 min; series mostly up to 48.8 µM. A digest of the protocol: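 Recombinant GPX1 (10 nM final) was preincubated with compound for 30 min at room temperature, then reacted with 1 mM GSH, 0.5 mM CHP, 0.5 mM NADPH and 100 nM glutathione reductase; NADPH fluorescence (340/450 nm) was read at 0 and 15 min.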
Sequence of Glutathione peroxidase 1 (Homo sapiens) (P07203 whole entry, looked up): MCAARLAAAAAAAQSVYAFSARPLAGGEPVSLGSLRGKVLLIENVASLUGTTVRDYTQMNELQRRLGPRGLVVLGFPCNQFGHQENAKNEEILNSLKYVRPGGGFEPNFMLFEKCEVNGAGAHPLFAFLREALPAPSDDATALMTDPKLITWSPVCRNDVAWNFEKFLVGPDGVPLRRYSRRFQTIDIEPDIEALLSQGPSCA
(In general: Quantitative high-throughput screening tests each substance at several concentrations.)
`C=C[C@H]1CN2CC[C@H]1C[C@H]2[C@H](O)c1ccnc2ccc(OC)cc12`: the Potency result is “inactive”.

For `CC(=O)OCC(=O)[C@H]1CC[C@H]2[C@@H]3CCC4=CC(=O)CC[C@]4(C)[C@H]3CC[C@]12C`, the Potency entry is “inactive”.

Take `CN(C)CCOC(c1ccc(Cl)cc1)c1ccccn1` (stereo not drawn): the Potency result was “inactive”.

As for `Cc1ccc(-c2ncc(Cl)cc2-c2ccc(S(C)(=O)=O)cc2)cn1`, the Potency result is “inactive”.

On to `OCCOCCN1CCN(C2=Nc3ccccc3Sc3ccccc32)CC1`, for which the Potency result is “inactive”.

With `CC(C(=O)O)c1cccc(Oc2ccccc2)c1` (stereo not drawn), the Potency result is “inactive”.

As to `O=C(CCCN1CC=C(n2c(=O)[nH]c3ccccc32)CC1)c1ccc(F)cc1`, the Potency entry is “inactive”.

In the case of `COc1cc(N)c(Cl)cc1C(=O)NC1CCN(Cc2ccccc2)CC1`, the Potency entry is “inactive”.

On to `CCCCCCCCCCCCCCCCO`, for which the Potency result was “inactive”.

As to `COc1ccc(-c2cc(C(F)F)nn2-c2ccc(S(N)(=O)=O)cc2)cc1F`, the Potency result was “inactive”.

As to `O=C(O)P(=O)(O)O`, the Potency result was “inactive”.

As for `O=C1[C@H](CC[C@H](O)c2ccc(F)cc2)[C@@H](c2ccc(O)cc2)N1c1ccc(F)cc1`, the Potency result was “inactive”.

Regarding `COc1ccc(CN(CCN(C)C)c2ncccn2)cc1`, the Potency result is “inactive”.

As to `CC[C@]12CCCN3CCc4c(n(c5ccccc45)C(=O)C1)[C@@H]32`, the Potency entry was “inactive”.

With `C#C[C@]1(O)CC[C@H]2[C@@H]3CCC4=Cc5oncc5C[C@]4(C)[C@H]3CC[C@@]21C`, the Potency entry was “inactive”.

In the case of `O=C1c2cccc3c2[C@H](CCC3)CN1[C@@H]1CN2CCC1CC2`, the Potency result is “inactive”.

Consider `C[N+]1(C)CCC(=C(c2ccccc2)c2ccccc2)CC1`, for which the Potency result was “inactive”.

With `FC(F)(F)C(F)(F)C(F)(F)C(F)(F)C(F)(F)C(F)(F)C(F)(F)C(F)(F)Br`, the Potency entry is “inactive”.

The values above are taken from PubChem BioAssay (NCATS).
